Screening results (PubChem BioAssay)
Hits are enriched below; roughly 2.8% of the tested compounds scored in any of these assays.
zVAD death inh – L929 zVAD cell death inhibition | viability rescue, % at 10 µM | L929 zVAD necroptosis rescue, ATP luminescence, 24 h; with zVAD 60 µM | AID 1377 | hit rate 0.38% among 220,000;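 active = activation, scaled between plate controls, above about 75%, limit read from the data; inactive = activation under that limit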;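 also: 0% = zVAD with DMSO and 100% = DMSO alone without zVAD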
TNF death inh – blocks TNF-alpha induced death of Jurkat FADD-/- cells. hit rate 0.068% among 220,000. activation (protection from cell death), % at 10 µM. Jurkat FADD-/- TNF necroptosis rescue, ATP luminescence, 24 h; 0 = TNF only, 100 = no-TNF cells. AID 463075;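 active = activation, meaning protection from cell death, of at least 50% relative to plate controls; inactive = activation below 50%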;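 also: necroptosis triggered by 40 ng/mL TNF-alpha added together with compound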
Calpain2 inh – calpain II (pig) inhibition; inhibition, % at 16 µM; purified calpain II, fluorogenic peptide substrate, 30 min; hit rate 0.37% among 220,000;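 active = inhibition above about 50%, limit read from the data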
Mcl1 Bid PPI – disrupts binding of human Mcl-1 to Bid peptide; Q07820; TR-FRET Mcl-1/Bid-Dy647 peptide binding, 1536-well; inhibition, % at 21.7 µM; hit rate 0.97% among 220,000;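 active = compounds that cut the binding signal by more than half at the single screening dose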;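 also: His-tagged Mcl-1 with europium anti-His antibody binding Bid BH3 peptide; 0% = Mcl-1 plus peptide wells and 100% = peptide-only wells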
Target sequence (Q07820 whole entry, looked up): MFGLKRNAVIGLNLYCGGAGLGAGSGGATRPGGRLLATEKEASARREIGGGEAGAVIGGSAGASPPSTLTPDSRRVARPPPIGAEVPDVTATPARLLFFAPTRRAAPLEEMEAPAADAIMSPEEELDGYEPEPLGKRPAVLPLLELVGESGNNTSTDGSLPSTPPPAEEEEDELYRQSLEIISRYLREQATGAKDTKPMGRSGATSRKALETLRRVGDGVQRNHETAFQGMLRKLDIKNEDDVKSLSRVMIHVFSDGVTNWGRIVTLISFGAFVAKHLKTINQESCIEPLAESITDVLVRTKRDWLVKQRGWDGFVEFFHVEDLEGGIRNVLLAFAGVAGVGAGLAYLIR
Mcl1-Noxa inh – disrupts binding of human Mcl-1 to Noxa peptide | TR-FRET Mcl-1/Noxa peptide binding, 2 h | inhibition, % at 21.7 µM | Q07820 | hit rate 1.5% among 220,000;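 active = compounds that cut the protein-peptide binding signal by more than 50% relative to plate controls in a single-dose test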;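 also: His-tagged Mcl-1 with rhodamine Noxa BH3 peptide and terbium anti-His antibody; 0% = Mcl-1 plus Noxa peptide wells and 100% = peptide-only wells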
Mcl-1 Bim block – disrupts Bim peptide binding to human Mcl-1 | AID 1009 | Bead-based flow cytometry, Bim peptide-Mcl-1 binding | Q07820 | inhibition, % at 10 µM | hit rate 0.1% among 190,000; in the data active = inhibition above about 40%;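 also: 0% = no compound tracer wells and 100% = peptide blocker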
Numbers without * were called inactive; x = not tested or not shown.

SMILES	zVAD death inh	TNF death inh	Calpain2 inh	Mcl1 Bid PPI	Mcl1-Noxa inh	Mcl-1 Bim block
O=c1c(CN2CCN(Cc3ccccc3)CC2)coc2ccc(Cl)cc12	0.3	-0.2	25.1	93.0*	15.4	-2.0
COC(=O)[C@@H]1C[C@@]2(O)[C@@H](O)[C@@H](O)[C@@H](O)C[C@H]2N1CC(c1ccccc1)c1ccccc1	0.1	-0.8	-12.0	-55.5	-3.6	x
Nc1nc(SCC(=O)Nc2ccc3c(c2)OCO3)n[nH]1	1.9	-0.3	-4.6	-2.7	4.2	1.0
O=C(CSc1nc2nn(-c3ccccc3)c(=O)c-2c2n1CCCCC2)NCCc1ccccc1	-0.3	1.6	14.5	-12.0	55.3*	0.0
O=c1oc2ccccc2cc1-c1csc(Nc2nc3c(F)cccc3s2)n1	-0.3	0.6	-96.5	33.5	69.8*	-4.0
CCN1CCN(C(c2cccc(OC)c2)c2sc3nc(C)nn3c2O)CC1 (centres undefined)	2.4	2.0	-6.2	-3.0	-5.2	-4.0
CC1CCN(S(=O)(=O)c2cccc(C(=O)Nc3ccccn3)c2)CC1	0.5	-0.2	-13.7	79.0*	4.4	-4.0
COc1ccc(N=c2oc3c(OC)cccc3cc2C(=O)NCc2ccco2)c(OC)c1	2.7	1.4	-30.6	65.2*	27.4	1.0
Fc1ccc(CO/N=C2\CCCc3nonc32)cc1	0.1	5.6	13.0	-44.6	15.1	0.0
CCOc1ccc(N2C(=O)CCC2=O)cc1	1.2	-0.8	-5.4	-22.2	6.0	3.0
COc1ccc(-c2c(C#N)c(N)nc3sc(C(=O)c4ccccc4)c(N)c23)cc1	-0.1	5.7	-29.9	-67.0	-74.3	0.0
CC(C)C[C@H](NC(=O)c1nc[nH]c1C(=O)N(C)Cc1ccccc1)C(=O)OCc1ccccc1	-0.3	0.1	24.1	-30.0	-44.1	0.0
C/C(=N/NC(=O)CN1CCN(Cc2ccccc2Cl)CC1)c1ccco1	-0.4	3.3	-16.7	-18.3	-16.8	x
COc1cc(/C=N/N2C(=O)CSC2=S)cc(Br)c1O	0.3	-2.3	-53.9	-13.0	58.1*	-3.0
O=C1CN(C(=O)COC(=O)CNS(=O)(=O)/C=C/c2ccccc2)c2ccccc2N1	1.1	0.8	39.9	58.4*	7.9	-4.0
S=c1[nH]nc(-c2ccc3ccccc3n2)n1-c1ccc2ncccc2c1	0.2	0.2	-20.6	-130.1	70.0*	-1.0
Cc1cc(=O)n2[nH]c(N)c(N=Nc3ccccc3)c2n1	0.8	0.8	1.9	-46.3	28.2	2.0
CC(C)(C=O)C1=CC(=O)c2ccccc2C1=O	0.7	-15.4	-35.0	20.0	85.3*	-2.0
O=C(Nc1ccc(Cl)cn1)c1cc2c(s1)-c1ccccc1OC2	1.4	8.2	-231.3	-0.7	-23.9	x
COc1cc(/C=c2\s/c(=C\C(=O)C(C)(C)C)[nH]c2=O)cc(OC)c1OC	15.3	-0.5	-8.7	-56.0	24.8	0.0
O=C(N/N=C/c1cccc([N+](=O)[O-])c1)c1cc2c(ccc3ccccc32)o1	0.0	-2.2	-34.4	81.8*	30.6	0.0
O=c1c(Cl)c(Cl)cnn1Cc1nnc(-c2ccc(Cl)cc2)o1	59.5	-12.2	-162.0	-11.9	29.8	0.0
CC(C)N=c1scc(-c2cccs2)n1/N=C/c1ccc(O)c(O)c1O	0.5	-2.9	-59.3	-94.0	51.5*	-3.0
CCN(CC)CCNC(=O)c1ccc2c(c1)ncn2C1CCCCC1	93.2*	-0.3	-4.7	-12.6	3.5	0.0
O=C(O)/C(=C\c1ccc(Cl)c([N+](=O)[O-])c1)c1ccc(S(=O)(=O)N2CCCCC2)s1	0.5	-1.1	-38.1	-6.3	56.1*	-1.0
SMILES	zVAD death inh	TNF death inh	Calpain2 inh	Mcl1 Bid PPI	Mcl1-Noxa inh	Mcl-1 Bim block
CCOC(=O)C(NCCc1ccccc1)(NC(=O)CC)C(F)(F)F (centres undefined)	-0.5	-0.2	-8.5	-12.2	-3.6	-5.0
O=C(Cc1ccccc1)Nc1ccc(N2CCCC2)cc1	-0.2	0.3	-59.3	-56.5	81.7*	-2.0
Clc1cccc(CN2CCCCCCC2)c1Cl	1.6	1.3	-3.8	29.5	14.8	-3.0
Cc1ccc(C)c2sc(NC(=O)c3nc4ccccc4s3)nc12	x	0.4	-47.8	32.2	17.0	0.0
CCc1cc(N2CCOCC2)cc2c1[nH]c1ccccc12	0.3	-5.0	-496.8	9.7	70.2*	0.0
COc1cc(OC)c2c(O)c3c(c(-c4c5c(c(O)c6c(OC)cc(OC)cc46)CO[C@@H](C)[C@H]5O)c2c1)[C@H](O)[C@H](C)OC3	-0.2	-0.9	25.6	78.8*	101.5*	-4.0
O=C(/C=C/c1ccccc1)NC(=S)Nc1ncccn1	0.7	4.3	-20.1	-76.0	68.1*	x
O=S(=O)(c1ccccc1)N(C1=NCCS1)S(=O)(=O)c1ccccc1	-0.3	-0.5	15.7	-0.3	9.7	0.0
Cc1cc(C)c(C)c(S(=O)(=O)ON2C(=O)c3ccccc3C2=O)c1C	-0.1	-3.8	-13.5	-34.4	48.2	-2.0
CCOCCCn1c(C)nc2c(c1=O)c1nc3ccccc3nc1n2CCC1=CCCCC1	1.3	-0.7	-188.7	65.9*	12.2	-3.0
COc1ccc(C2C(C#N)=C(N)OC3=C2C(=O)CCC3)c(OC)c1OC (centres undefined)	-0.3	-3.7	10.4	-95.8	16.2	0.0
COc1cccc(C(=O)Nc2cc(Cl)c(O)c(Cl)c2)c1	0.2	0.9	6.7	-55.9	98.2*	x
COCc1c(Br)c(C)nc(OCC(=O)N/N=C/c2cc(C)n(-c3ccc([N+](=O)[O-])cc3)c2C)c1C#N	0.9	-0.4	-77.9	-4.4	-13.9	-3.0
S=C(Nc1ccccc1)N1N=CCC1c1ccccc1 (centres undefined)	3.0	90.7*	-33.1	-25.9	-1.7	-3.0
O=C(CSc1cccc(C(F)(F)F)c1)Nc1ccc(Cl)cc1Cl	-0.1	-2.4	-16.6	-2.9	-11.0	-2.0
COc1ccc(Br)cc1C(=O)Nc1ccc(C(=O)O)cc1	-0.6	0.0	23.8	2.4	1.0	-7.0
CC1CCN(S(=O)(=O)c2ccc(NC(=O)CSc3nnnn3C)cc2)CC1	-0.1	-0.8	59.1*	-11.9	16.5	0.0
Brc1ccc(OCCCN2CCOCC2)cc1	1.0	1.5	20.8	64.5*	8.0	1.0
Cc1cc(C(=O)COC(=O)c2cc(O)c3ccccc3c2O)c(C)n1CC1CCCO1 (centres undefined)	1.0	-4.0	-102.1	36.6	98.8*	0.0
O=S(=O)(Nc1cc(Sc2cccc3cccnc23)c(O)c2ccccc12)c1ccccc1	41.0	-12.2	-7.4	-13.4	68.3*	2.0
O=C(NCCc1ccc(F)cc1)c1cc(-c2ccncc2)nc2ccccc12	1.4	1.0	9.8	-36.0	12.5	x
CN1c2ccsc2C(O)=C(C(=S)Nc2ccc(F)c(Cl)c2)S1(=O)=O	-0.2	-1.6	-20.2	54.0*	33.5	-6.0
CCn1c(SCC(=O)n2c(C)c(C)c3ccccc32)nnc1-c1ccco1	0.5	-2.3	6.8	54.4*	-7.2	-6.0
O=C(O)CSc1cc(NS(=O)(=O)c2cccc([N+](=O)[O-])c2)c2ccccc2c1O	17.9	-29.0	40.2	15.8	76.2*	x
NC(=S)n1[nH]c(-c2ccc([N+](=O)[O-])cc2)c(N=Nc2ccccc2[N+](=O)[O-])c1=O	5.2	-1.9	-116.1	90.1*	84.2*	-174.0
COc1ccc(CC(=O)OCC(=O)NCc2ccccc2Cl)cc1	4.8	1.6	-7.9	-20.4	13.2	0.0
